Records with an inconclusive call do not appear. Calls of active or inactive are those of the source. Calls come from the whole dose curve; as a rule, active = well fitted cell-killing curve with a large enough effect; inconclusive = small, poorly fitted or top-dose-only effect; inactive = no such curve, though single readings can be large or run the other way.
Potency is the fitted concentration of half-maximal effect.

The nature of this assay: Quantitative High-Throughput drug screen in 47 multiple myeloma cell lines against the NCATS MIPE library collection: NCIH929_DSMZ cell viability assay (AID 1918978). Note: nearly all actives have a fitted effect of over 35% in size. The settings on record: NCI-H929 myeloma viability, CellTiter-Glo ATP, 48 h; series mostly up to 45.8 µM; viability, % of control: at the top concentration. The text has this: PI: Beverly A. Mock Ph.D.
Laboratory of Cancer Biology and Genetics,
Center for Cancer Research, National Cancer Institute,
National Institute of Health, Bethesda, Maryland
Drug resistance and disease progression are common in multiple myeloma (MM) patients, underscoring the need for new therapeutic combinations. […] We hypothesized that effective combinations would reduce MYC expression and enhance p16 activity. […] These preclinical data identify potentially useful drug combinations for evaluation in drug-resistant MM and reveal potential mechanisms of combined drug sensitivity.
Described herein is the primary MIPE qHTS used to cherrypick compounds. Validated compounds were then further tested for potential synergistic activiy.
[1] Peat TJ, Gaikwad SM, Dubois W, Gyabaah-Kessie N, Zhang S, Gorjifard S, Phyo Z, Andres M, Hughitt VK, Simpson RM, Miller MA, Girvin AT, Taylor A, Williams D, D'Antonio N, Zhang Y, Rajagopalan A, Flietner E, Wilson K, Zhang X, Shinn P, Klumpp-Thomas C, McKnight C, Itkin Z, Chen L, Kazandijian D, Zhang J, Michalowski AM, Simmons JK, Keats J, Thomas CJ, Mock BA. Drug combinations identified by high-throughput screening promote cell cycle transition and upregulate Smad pathways in myeloma. Cancer Lett. 2023 Aug 1;568:216284. doi: 10.1016/j.canlet.2023.216284. Epub 2023 Jun 24. PMID: 37356470; PMCID: PMC10408729.
SEQUENCE No. (e.g., 1, 2, 3, etc.); […] (e.g., Cells, Incubation, Reagent, etc.); VALUE and DESCRIPTION.
1; Cells; 5 uL; white, solid bottom 1536-well Greiner assay plate.
2; Compounds; 23 nL; Kalypsis pin tool (Wako USA) equipped with a 1536-well pin head to transfer to the assay plates.
3; Incubation; 48 hours; 37C incubation.
4; Reagent;5uL; CellTiter Glo (Promega).
5; Detector; 425V; Luminescence; Viewlux PerkinElmer.
NOTES (numbers refer to Sequence numbers above)
1. The cell-based screening methods employed in this study were like those previously published. Briefly, the corresponding myeloma cell lines were screened in 1,536-well plates with 500 cells, 5-uL per well for inhibition of cell viability (assessed by measuring ATP levels with CellTiterGlo).
2. NCATS MIPE 4.0 library of approved and investigational drugs were added using the Kalypsis pin tool. Wells treated with DMSO only for 100% viability and media only for 0% viability were used as controls.
3. The assay plates were covered and incubated for 48 hours in a 37C, 5% CO2 incubator with controlled humidity.
4. After 48 hours, CellTilter-GloTM luminescent substrate mix (Promega) reagent was added to the assay plate and plates we incubated for 5 min at room temperature.
5. Signal was measured as median relative luminescence units on a ViewLux (PerkinElmer) multiplate reader.
[1] Heske CM, Davis MI, Baumgart JT, Wilson K, Gormally MV, Chen L, Zhang X, Ceribelli M, Duveau DY, Guha R, Ferrer M, Arnaldez FI, Ji J, Tran HL, Zhang Y, Mendoza A, Helman LJ, Thomas CJ. Matrix Screen Identifies Synergistic Combination of PARP Inhibitors and Nicotinamide Phosphoribosyltransferase (NAMPT) Inhibitors in Ewing Sarcoma. Clin Cancer Res. 2017 Dec 1;23(23):7301-7311. doi: 10.1158/1078-0432.CCR-17-1121. Epub 2017 Sep 12. PMID: 28899971; PMCID: PMC6636827.
For orientation: ATP-based viability assays read luminescence as a measure of living cells.
As to `COC(=O)Nc1nc2ccc(C(=O)c3ccc(F)cc3)cc2[nH]1`, the Potency was 743 nM (active).

Take `CC1=C(CO)C(=O)O[C@@H]([C@@H](C)[C@H]2CC[C@H]3[C@@H]4C[C@H]5O[C@]56[C@@H](O)C=CC(=O)[C@]6(C)[C@@H]4CC[C@]23C)C1`: the Potency is 166 nM (active).

Consider `Nc1nc(NCCNc2ncc(-n3ccnc3)c(-c3ccc(Cl)cc3Cl)n2)ccc1[N+](=O)[O-]`, for which the Potency is 1180 nM (active). On the same count and under the same terms, under `CNc1nccc(-c2cccnc2Oc2cc(C(=O)Nc3cccc(C(F)(F)F)c3)ccc2C)n1` stands 5260 nM (active). On to `C1Cc2[nH]nc(-c3nn[nH]n3)c2C1`, for which the “viability, % of control” value is 102% (inactive).

As to `Cc1cc(Nc2cc(CN3CCOCC3)c3nc(C)c(Cc4ccc(Cl)cc4F)n3n2)n[nH]1`, the Potency is 26400 nM (active).

Take `CC[C@@]1(O)C(=O)OCc2c1cc1n(c2=O)Cc2cc3cc(O)ccc3nc2-1`: the Potency is 296 nM (active).

Consider `Cc1nc(N)ncc1-c1nc(N2CCOCC2)c2sc(C(C)(C)O)cc2n1`, for which the Potency is 52.6 nM (active). With `CC(C)c1cnn2c(NCc3ccccc3)cc(N[C@@H](CO)[C@H](O)CO)nc12`, the Potency is 166 nM (active).

Regarding `OCCCNc1cc(-c2ccnc(Nc3cccc(Cl)c3)n2)ccn1`, the Potency is 29.6 nM (active). Same read-out and setting: to `Cc1ccc(-c2ncn(-c3ccc(Nc4nccc(-c5cccc(N6CCOCC6)c5)n4)cc3)n2)cn1` belongs 264 nM (active). As for `N#Cc1c(O)c2c(-c3ccc(-c4ccccc4O)cc3)csc2[nH]c1=O`, the “viability, % of control” value was 124% (inactive). Still for that read-out and setting: to `COc1cccc(Nc2c(C(N)=O)cnc3c(C)cc(S(=O)(=O)c4cccc(C(=O)N(C)C)c4)cc23)c1` belongs 120% [at 23.2 µM] (inactive); to `CCCn1c(=O)c2[nH]c(-c3cnn(Cc4cccc(C(F)(F)F)c4)c3)nc2n(CC)c1=O`, 112% (inactive).

Regarding `CC(=O)Nc1nc(C)c(-c2ccc(Cl)c(S(=O)(=O)NCCO)c2)s1`, the Potency is 833 nM (active). In the case of `CCC[C@H](NC(=O)C(C#N)=Cc1cccc(Br)n1)c1ccccc1`, the Potency is 1050 nM (active). As to `CC1COC2(CCN(c3nc(=O)c4cc(C(F)(F)F)cc([N+](=O)[O-])c4s3)CC2)O1` (stereo not given), the “viability, % of control” value was 117% (inactive). In the case of `CC(C)c1nn(-c2c(Cl)cccc2Cl)c2nc(Cc3ccc(OCCO)cc3)[nH]c(=O)c12`, the Potency was 105 nM (active). On the same count and under the same terms, under `CCn1nnc2c(N3CCOCC3)nc(-c3ccc(NC(=O)Nc4ccc(C(=O)N5CCN(C)CC5)cc4)cc3)nc21` stands 6.6 nM (active). For the compound `COC(=O)C1=C(C)NC(C)=C(C(=O)OCCN2CCN(C(c3ccccc3)c3ccccc3)CC2)C1c1cccc([N+](=O)[O-])c1` (stereo not given), the “viability, % of control” value was 109% (inactive). Turning to `Cc1[nH]c2ccccc2c1CCNCc1ccc(C=CC(=O)NO)cc1`, the Potency was 52.6 nM (active). For `COc1cccc(-c2ccc(NC(=O)C3=C(C(=O)O)CCC3)c(F)c2)c1`, the Potency is 20900 nM (active).

As for `COc1cc2c(Oc3ccc(-c4cnc(Nc5ccc(F)cc5)n(C)c4=O)cc3F)ccnc2cc1OCCCN1CCOCC1`, the Potency was 2640 nM (active). As for `C[C@@H]1COC(Nc2ccc3ncnc(Nc4ccc(OCc5nccs5)c(Cl)c4)c3c2)=N1`, the Potency was 3320 nM (active). Consider `CNC(=O)c1ccc(-c2cnc3ncc(Cc4ccc5ncccc5c4)n3n2)cc1F`, for which the “viability, % of control” value was 99.4% (inactive). For the compound `Cc1coc2c1C(=O)C(=O)c1c-2ccc2c1CCCC2(C)C`, the Potency was 13200 nM (active). Same read-out and setting: to `COc1cccc2nc(-c3cccs3)nc(NN3C(=O)C=C(C)C3=O)c12` belongs 235 nM (active); to `CN1CCN(c2cc(C(=O)Nc3ccc4c(c3)-c3c(c(C(N)=O)nn3-c3ccc(F)cc3)CC4)c(Cl)cn2)CC1`, 743 nM (active). On the same count and under the same terms, to `CC(C)(C)OC(=O)Nc1ccc(-c2cc(C(=O)NCCCCCCC(=O)NO)no2)cc1` belongs 1660 nM (active); to `c1cc(-c2cnn3cc(-c4ccc(OCCN5CCCCC5)cc4)cnc23)ccn1`, 2350 nM (active). The same measure, in the same setting: to `COc1cc2ncnc(Nc3ccc(F)c(Cl)c3)c2cc1NC(=O)C=CCN1CCCCC1` belongs 4690 nM (active).

With `CCCNC(=O)Nc1ccc(Oc2ncnc3cc(OC)c(OC)cc23)cc1Cl`, the “viability, % of control” value was 99.1% (inactive). For the compound `CC(NCc1ccc2c(c1)nc(NC(=O)c1ccc(-c3cn[nH]c3)s1)n2CC(C)(C)O)C(C)(C)C` (stereo not given), the Potency is 235 nM (active).

Consider `Cc1cccc(C=NNc2cc(N3CCOCC3)nc(OCCc3ccccn3)n2)c1`, for which the Potency was 14800 nM (active). The same measure, in the same setting: under `CNC(=O)c1ccccc1Nc1nc(Nc2ccc(N3CCOCC3)cc2OC)ncc1Cl` stands 166 nM (active).

With `Cc1cn(-c2cc(NC(=O)c3ccc(C)c(Nc4nccc(-c5cccnc5)n4)c3)cc(C(F)(F)F)c2)cn1`, the “viability, % of control” value is 95% (inactive). Consider `CN(C)CC=CC(=O)Nc1cc2c(Nc3ccc(F)c(Cl)c3)ncnc2cc1O[C@H]1CCOC1`, for which the Potency is 5260 nM (active). Still for that read-out and setting: to `NCC(=O)Nc1ccc(-n2nc(C(F)(F)F)cc2-c2ccc3c(ccc4ccccc43)c2)cc1` belongs 16600 nM (active). The same measure, in the same setting: to `Nc1nccc(Oc2ccc(NC(=O)c3c[nH]cc(-c4ccc(F)cc4)c3=O)cc2F)c1Cl` belongs 20900 nM (active). `COc1ccc(-n2nc(C(N)=O)c3c2C(=O)N(c2ccc(N4CCCCC4=O)cc2)CC3)cc1`: the “viability, % of control” value was 119% (inactive).

The record behind these values is PubChem BioAssay (NCATS).
